Pf growth 96h: inhibits malaria parasite growth, 96 h | P. falciparum luciferase reporter growth, 96 h | 320,000 tested, 6.9% active | AID 504834 | Potency, µM (titrated, usually from 28.7 µM), inactives show at the top dose activity change, negative = inhibition, most hits filed as inhibitors; note: potency is the fitted concentration of half-maximal effect; % is set by controls: 0 for no effect and ±100 for the full control effect
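Erythrocytes infected with luciferase-expressing P. falciparum were dispensed at 2% hematocrit and 0.05% parasitemia (final), then incubated with compounds 96 hours at 37 C in 5% CO2. Luminescence after detection reagent addition reported growth.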
Shiga inhibitor: Shiga toxin inhibition; Vero cells, Shiga toxin protein synthesis inhibition reporter; inhibition, % at 38.7 µM; 290,000 tested, 9.2% active; AID 2315; in the data active = inhibition mostly above about 28%, no sharp cut-off; inactive = mostly below about 43%; note: 0% is about no effect
Cycloheximide cs: counter-screen for Shiga toxin inhibitors: cycloheximide protein synthesis inhibition. cell reporter, cycloheximide protein synthesis inhibition counterscreen. max response, %. 300,000 tested, 12% active. AID 2314; in the data active = max response mostly above about 13%, no sharp cut-off; inactive = mostly below about 14%; note: read at 38.3 µM for the half of the compounds with a filed dose; 0% is about no effect
Pf growth 48h: P. falciparum growth inhibition at 48 hours (one generation) | P. falciparum luciferase growth in erythrocytes, 48 h | Potency, µM (highest dose often 28.7 µM), for inactives: at the highest dose activity change, negative = inhibition, hits mostly inhibitors | 310,000 tested, 5.9% active | AID 504832; note: potency is the fitted concentration of half-maximal effect; % is set by controls: 0 for no effect and ±100 for the full control effect
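Luciferase-expressing P. falciparum in infected erythrocytes (2% hematocrit, 0.1% parasitemia final) in RPMI 1640/0.5% Albumax were exposed to compound for 48 hours at 37 C, 5% CO2; growth read as luminescence.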
HCMV inh: blocks human cytomegalovirus replication; activity change, negative = inhibition, % at 57.5 µM; 410,000 tested, 4.5% active; HFF cells, HCMV-luciferase reporter, 72 h; stronger effect = lower value; in the data active = activity change below about -60%; inconclusive = no clear call, values can overlap the other calls; inactive = above about -39%; note: % is set by controls: 0 for no effect and ±100 for the full control effect
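Cell-based, HFFs, 1000 cells/well, 16 h 37C; cpds in DMSO + HCMV-luc, MOI 1 PFU/cell; 72 h 37C; OneGlo luminescence after 5 min RT; norm. to buffer vs Salinomycin 10uM.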
* marks the source's active call; other numbers are inactive results; u = inconclusive; x = no result shown; + = active, no number; [ ] = dose if it differs, or a comment. Rows were chosen to be rich in hits. Some 20% of all compounds tested hit in one or more screens of this group. Unless noted, calls come from the whole dose curve; as a rule, active = well fitted inhibition curve with a large enough effect; inconclusive = small, poorly fitted or top-dose-only effect, or another doubt; inactive = no such curve, though single readings can be large or run the other way.

SMILES	Pf growth 96h	Shiga inhibitor	Cycloheximide cs	Pf growth 48h	HCMV inh
C=CCn1c(O)c(C(CC)=Nc2ccc3c(c2)CCC3)c(=O)[nH]c1=O	21%	28	8	-13%	50
O=C(CCl)Nc1cccc(-c2cnc3ccccc3n2)c1	x	72*	46*	1µM*	-98*
O=C(NC(=S)Nc1nc2c(s1)CCCC2)c1ccc(C(=O)c2ccccc2)cc1	4%	12	17	-2%	16
CC1CCCN(C(=S)Nc2ccc(S(=O)(=O)N3CCCCC3)cc2)C1 (stereo not given)	-4%	17	-3	-6%	-67*
O=C(Nc1nc2c(s1)CCCC2)Oc1ccccc1	13%	34*	21*	54%	-23
CCCCN(CC)Cc1ccc(CNS(=O)(=O)c2cc3c(cc2Cl)NC(=O)CO3)o1	x	x	x	x	0
COc1cc(C(=O)NCCSc2ccccc2)cc(OC)c1OC	10µM*	-1	9	-9%	42
CCCCCCOc1ccc(/C=N/NC(=O)C2CC2)cc1	12%	-7	-3	u	45
COc1ccc(C(=O)N=C2SC3CS(=O)(=O)CC3N2c2ccc(N(C)C)cc2)cc1OC (stereo not given)	9.3µM*	9	11	-22%	-9
COc1ccc(N(CC(=O)Nc2cccc3ccccc23)S(C)(=O)=O)cc1	260%	17	12*	27%	19
CCOC(=O)c1c(NC(=O)OC)sc(C(=O)N(C)C)c1C	-6%	-22	6	-8%	-18
CCOC(=O)C1CCCCN1Cc1ccccc1C(F)(F)F (stereo not given)	28%	-16	-1	15%	28
C=CCc1c(Cl)nc(C)nc1NCc1ccccc1	u	-9	2	6%	u
N#Cc1c(C(F)(F)F)cc(=O)n2c1[nH]c1ccccc12	0%	7	10	2%	-96*
Cc1cc(C)cc(NC(=O)c2cc(S(=O)(=O)N3CCCCC3)c[nH]2)c1	x	x	x	x	-20
O=C(N/N=C\c1cc([N+](=O)[O-])ccc1N1CCOCC1)c1ccccn1	u	-9	3	21%	-27
COc1ccc(C(=O)C=Cc2cccs2)c(O)c1	x	x	x	x	-13
COC(=O)C1=C(C)NC(C)=C(C(=O)OCCCN2CCC(c3ccccc3)(c3ccccc3)CC2)C1c1cccc([N+](=O)[O-])c1 (stereo not given)	15µM*	x	x	1.5µM*	x
CCNc1ccc(S(=O)(=O)N(C)C)cc1NCC(=O)Nc1ccc(F)c(Cl)c1	u	-5	-3	u	-75*
O=C(NC(=O)c1ccccc1)NC1(C(F)(F)F)OCCO1	28%	84*	48*	x	x
Cc1cccc(-c2nnc(-c3ccc4ccccc4c3)o2)c1	x	x	x	x	122
Cc1occc1C(=O)Nc1ccc2c(c1)OCO2	x	78*	37*	171%	48
C=CCn1c(SCC(=O)Nc2cccnc2Cl)nnc1-c1ccccc1F	-14%	22	-3	-8%	-65*
CCOC(=O)c1cnc2oc3ccccc3n2c1=O	40%	x	58*	2%	10
COc1ccc(NC(=O)N2c3ccc(OC)cc3[C@@H](NCc3ccc(C)o3)[C@H](C)[C@H]2c2ccccc2)cc1	x	x	x	x	6
SMILES	Pf growth 96h	Shiga inhibitor	Cycloheximide cs	Pf growth 48h	HCMV inh
CCN(CC)c1ccc(NC(=O)c2ccc(=O)[nH]c2)cc1S(=O)(=O)Nc1ccccc1OC	6.6µM*	20	0	10µM*	9
CC(=O)Nc1ccc(NC(=S)NC(=O)C2CC2)cc1	18%	64*	25*	u	38
CC(=O)NC(CC(=O)OCC(=O)c1c(N)n(CC(C)C)c(=O)n(C)c1=O)c1ccccc1 (stereo not given)	9.3µM*	x	x	12µM*	-18
Cn1c2ccccc2c(=O)c2ccc(Cl)cc21	x	x	x	x	-22
Cc1cc(=O)[nH]c(SCC(=O)NCC2CCCCC2)c1C#N	29%	-3	-3	1%	-30
CCOC(=O)c1[nH]cnc1C(=O)NC1CCN(C(=O)OC(C)(C)C)CC1	u	x	x	-8%	-9
COc1ccc(CCNC(=O)c2ccc(Cl)c(S(=O)(=O)N3CCCCCC3)c2)cc1	u	x	x	u	-86*
CC(=O)c1ccc(Nc2nc(C(N)Cc3ccc(C(F)(F)F)cc3)cs2)cc1 (stereo not given)	x	x	x	x	-61*
Cc1onc(-c2c(F)cccc2Cl)c1C(=O)Nc1sc2c(c1C(N)=O)CCC2	u	4	-4	x	-74*
Cc1nn(CC(=O)N2c3ccccc3NC(=O)C2(C)C)c(C)c1[N+](=O)[O-]	u	-4	8	3%	-82*
CCS(=O)(=O)c1ncc(Cl)c(C(=O)Nc2ccc(C)cc2)n1	0%	-12	-4	15%	-100*
O=S(=O)(Nc1ccc(N2CCCCC2)cc1)c1cccc2cccnc12	-26%	-3	7	-9%	-34
COc1ccc(CNC(=O)C2CCCN(S(=O)(=O)c3ccc4c(ccn4C)c3)C2)c(OC)c1 (stereo not given)	x	x	x	x	-33
COc1ccccc1NC(=O)Nc1ccccc1Br	22%	12	-2	u	-31
Cc1nn(Cc2ccccc2Cl)c(C)c1C(=O)Nc1nnc(C2CC2)s1	x	10	11	u	-90*
CC(=O)c1c(C)[nH]c(C(=O)Nc2cccc3ccccc23)c1C	u	8	5	-25%	43
O=C(CCSCCC(=O)NN=Cc1ccc(F)cc1)NN=Cc1ccc(F)cc1	x	x	x	x	-38
CN(C)c1cccc(C(=O)OCC(=O)NC(=O)NCc2ccccc2)c1	x	x	x	x	19
COC(=O)c1cc2c(-c3ccccc3)c(C)c3ccccn3c-2c1C(=O)OC	u	-4	-4	x	-35
CCOc1ccc(Sc2cc(C(=O)NCCc3ccc(OC)c(OC)c3)c3ccccc3n2)cc1	x	x	x	x	-27
O=C(CCNC(=O)c1ccc(Cl)cc1)Nc1nc2ccccc2[nH]1	x	x	x	x	12
CC1Cc2ccccc2N1C(=O)CSc1nnc2n1C(C)(C)Cc1ccccc1-2 (stereo not given)	2.6µM*	-8	-4	u	u
C=CCNC(=S)N1CCN(c2ccc([N+](=O)[O-])cc2)CC1	u	-14	1	1.7µM*	-28
CCc1ccc(NC(=O)CSc2nc(-c3cccc(OC)c3)nc3c2Cc2c(CO)cnc(C)c2O3)cc1	x	x	x	x	-35

Compound activity as filed in PubChem BioAssay.
